These results are taken from PubChem BioAssay AID430 (Sanford-Burnham Center for Chemical Genomics, 2006).

The structures appear in SMILES notation. Among all 63,000 compounds or so, about 1,100 (1.7%) were called active. Rule as the data show it: active = cytotoxicity above about 50%; inactive = the rest. Many of the other results were omitted from the sample, so actives are more common in it than they were. Potency and affinity values are given separately.

This assay can be described thus: cytotoxicity in HPDE-C7 cells, cell-based, fluorescence, HTS (AID 430).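 Also: cells exposed to compound for 48 hours before viability readout; 0% = vehicle and 100% = reference cytotoxic drug.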 The conditions noted are these: HPDE-C7 pancreatic duct cells viability, at 10 µM, active compounds read high.
As for `Cc1ccnc(SCC(=O)Nc2oc(-c3ccccc3)c(-c3ccccc3)c2C#N)n1`, the cytotoxicity was 24.1% (inactive).

Consider `Cc1ccc2nc(NCCO)nc(-c3ccccc3)c2c1`, for which the cytotoxicity was 16.6% (inactive). On to `CCCCP(=O)(CCCC)Cc1ccccc1O`, for which the cytotoxicity is -0.6% (inactive).

Consider `Cc1nc2c3c(-c4ccccc4)c(-c4ccccc4)oc3ncn2n1`, for which the cytotoxicity was -9.4% (inactive). As for `COc1cccc(NC(=O)CSC2=C(C#N)C(c3ccco3)C3=C(CCCC3=O)N2)c1` (stereo not given), the cytotoxicity was 22.1% (inactive). In the case of `CCN(CC)c1ccc(-c2nn3c(-c4cccnc4)nnc3s2)cc1`, the cytotoxicity was 43.2% (inactive).

For `O=C(CCCCCN1C(=O)CCC1=O)Nc1ncn[nH]1`, the cytotoxicity was -2.1% (inactive). Take `O=c1c2ccccc2nc(-c2ccccc2)n1CCCn1ccnc1`: the cytotoxicity was -10.6% (inactive). The same measure for `C=CCn1c(-c2cc(OC)c(OC)c(OC)c2)n[nH]c1=S`: -1.6% (inactive).

For `CC(C)C(c1nnnn1Cc1ccc2c(c1)OCO2)N1CCN(c2ccccc2)CC1` (stereo not given), the cytotoxicity was -9.2% (inactive).

Consider `CCc1ccc(CCC(=O)Nc2sc3c(c2C#N)CCCC3)o1`, for which the cytotoxicity is 72% (active). The same measure for `N#CC1=C(N)Oc2cc(O)ccc2C1c1ccncc1` (stereo not given): 3% (inactive); for `CC(=O)Nc1ccc(S(=O)(=O)N2CCN(c3cc(C)nc4ccccc34)CC2)cc1`: 2.1% (inactive).

Consider `Nc1ccc(-c2nc3ccccc3[nH]2)cc1`, for which the cytotoxicity was -5.6% (inactive). In the case of `CCOC(=O)c1c(C)oc2c1c1c(c3ccccc32)OCN(Cc2cccnc2)C1`, the cytotoxicity is 2.1% (inactive). With `CN1/C(=C\C(=O)C(F)F)C(C)(C)c2ccccc21`, the cytotoxicity is -24.8% (inactive). The same measure for `CSc1nc2sc3c(c2c2nnnn12)CCC3`: 7.6% (inactive); for `CCc1c(O)nc(SCC(=O)Nc2ccc(OC)cc2)n(C2CCCCC2)c1=O`: -8.3% (inactive). To `CC(Sc1nnc(C2CCCCC2)n1N)C(=O)NCc1ccc2c(c1)OCO2` (stereo not given) belongs 0.2% (inactive); to `Cc1cc(C)c2c(c1)cc(C)c1nnc(SCC(=O)Nc3cc(C)on3)n12`, 20.4% (inactive).

Regarding `CN(C)c1ccc(C(=S)N2CCOCC2)cc1Br`, the cytotoxicity is -13.8% (inactive). Take `COc1ccc(-n2nnnc2-c2cccnc2)cc1`: the cytotoxicity was -6.7% (inactive). To `CC(=O)Nc1cccc(NC(=O)CSc2nnc(Cc3cccn3C)n2-c2ccc(F)cc2)c1` belongs -6.9% (inactive).

For the molecule `Cc1c(NC(=O)C(C)OC(=O)CC2Sc3ccccc3NC2=O)c(=O)n(-c2ccccc2)n1C` (stereo not given), the cytotoxicity is -14.3% (inactive). In the case of `c1coc(-c2nc(-c3ccco3)c(-c3ccco3)nc2-c2ccco2)c1`, the cytotoxicity is -9.1% (inactive). For `CCOC(=O)CSc1nnc([C@@H](NC(=O)OC(C)(C)C)C(C)C)o1`, the cytotoxicity is 8.2% (inactive). Take `Cc1nc2sc3c(c2c(=O)o1)CCC3`: the cytotoxicity is 4.8% (inactive). Regarding `COc1cccc(S(=O)(=O)Nc2cccnc2)c1`, the cytotoxicity was -10.8% (inactive). The same measure for `Cc1ccc(CNC(=O)CN2CCN(Cc3ccc(C)cc3)C2=O)cc1`: -20.9% (inactive); for `O=C(NC(O)C(=O)c1cccs1)c1cccnc1` (stereo not given): -20.3% (inactive); for `COc1cccc(NC(=O)C2CCCN2C(=O)Nc2cccc(F)c2)c1` (stereo not given): 9.8% (inactive). In the case of `COc1ccccc1C(=O)N1CCN(c2cccc(C(F)(F)F)c2)CC1`, the cytotoxicity was 60.8% (active). For the molecule `O=C1OCCN1CCN(CN1C(=O)CCC1=O)CN1C(=O)CCC1=O`, the cytotoxicity was 5.9% (inactive). In the case of `O=C1c2ccccc2C(=O)N1CCSc1nncs1`, the cytotoxicity is -8.3% (inactive). Consider `Oc1ccccc1-c1cc(C(F)(F)C(F)F)[nH]n1`, for which the cytotoxicity is -15.5% (inactive).

Take `O=C(NC1CCS(=O)(=O)C1)c1ccccc1C(=O)c1ccccc1` (stereo not given): the cytotoxicity is -4.3% (inactive).

`COC(=O)Cn1c2ccc(F)cc2c2nc(C)sc21`: the cytotoxicity is -12.3% (inactive).

Take `O=C(NCCCN1CCN(CCCNC(=O)c2ccc(F)cc2)CC1)c1ccc(F)cc1`: the cytotoxicity is -6.2% (inactive).

As for `CCOC(=O)N1CCN(C(=O)c2cc(-c3ccc(OCC)cc3)nc3ccccc23)CC1`, the cytotoxicity was 57.6% (active). For `N=c1c(S(=O)(=O)c2ccccc2)cc2c(=O)n3ccccc3nc2n1Cc1ccco1`, the cytotoxicity is -0.3% (inactive). For `Cc1[nH]nc2c1C(C1CC=CCC1)C(C#N)=C(N)O2` (stereo not given), the cytotoxicity is 0.7% (inactive).

Take `COc1cc(Br)cc(/C=N/c2ncn[nH]2)c1O`: the cytotoxicity is 88.6% (active). Regarding `CCOC(=O)c1ccccc1NC(=O)c1c(O)c2ccccc2n(CC)c1=O`, the cytotoxicity was -9.2% (inactive). As to `CC(=O)NC(CCS(C)(=O)=O)C(=O)Nc1c(C)cccc1C` (stereo not given), the cytotoxicity was 10.4% (inactive).

Regarding `CC(=O)c1sc(NC(=O)c2ccc(Cn3cc(Br)cn3)o2)nc1C`, the cytotoxicity is 3.3% (inactive). For `Cc1cc(NC(=O)c2cc(-c3ccncc3)nc3c(C)cccc23)no1`, the cytotoxicity was 64.9% (active). Regarding `CC(=O)N1CCN=C1SCc1ccccc1`, the cytotoxicity was 3% (inactive). Regarding `CN(C)CCCN1c2ccccc2CCc2ccc(Cl)cc21`, the cytotoxicity is 31.8% (inactive). As to `CCc1ccc2c(CN3CCc4ccccc43)cc(=O)oc2c1`, the cytotoxicity is -5.4% (inactive). Regarding `COc1ccc(C(=O)c2sc(NC(C)C)nc2N)cc1OC`, the cytotoxicity is -6.1% (inactive). For `O=C(OCC(=O)N1CCN(C(=O)COC(=O)c2ccncc2)CC1)c1ccncc1`, the cytotoxicity was -7.9% (inactive). On to `O=C(O)c1cccc(S(=O)(=O)Nc2ccc3oc(=O)sc3c2)c1`, for which the cytotoxicity was 1.3% (inactive). The same measure for `O=C(Nc1ccc2c(c1)CCC2)c1cnn2c1NC(c1ccco1)CC2C(F)(F)F` (stereo not given): -4.4% (inactive). To `CCOc1ccc(C(=O)COC(=O)CC)cc1` belongs -1.4% (inactive); to `Cc1ccc(C(=O)Nc2ccccc2N2CCN(C(=O)C(C)C)CC2)cc1C`, -15% (inactive); to `Cn1c(N2CCC(C(N)=O)CC2)nc2c1c(=O)n(Cc1ccc(Br)cc1)c(=O)n2C`, 28.6% (inactive). Consider `CCOC(=O)c1ccc(NC(=O)CN2CCc3ccccc3C2)cc1`, for which the cytotoxicity was 57.6% (active).

Regarding `Cc1cc(C)n(-c2nnc(C)n2/N=C/c2ccccc2OCc2ccccc2Cl)n1`, the cytotoxicity was 34.5% (inactive). For the molecule `CCS(=O)(=O)N1Cc2ccccc2CC1C(=O)Nc1nc2ccccc2[nH]1` (stereo not given), the cytotoxicity was 6.5% (inactive).

For the molecule `O=C(C1CC1)N1CCc2cc(Br)cc(S(=O)(=O)NCCN3CCOCC3)c21`, the cytotoxicity is -14.7% (inactive). For `CCCCN(Cc1ccccc1)c1ncnc2nc[nH]c12`, the cytotoxicity was -1% (inactive). The same measure for `CCC(NC(=O)Nc1nccs1)(C(F)(F)F)C(F)(F)F`: -7% (inactive); for `Cc1nn(C)c(C)c1CNC(=O)c1nn2c(c1Cl)NC(c1cccs1)CC2C(F)(F)F` (stereo not given): -0.2% (inactive); for `Cc1cc(=O)[nH]c(/N=C(\N)Nc2cccc3ccccc23)n1`: 0.5% (inactive). For `CCCCC(c1nnnn1CS(=O)(=O)c1ccc(C)cc1)N1CCN(c2ccccc2)CC1` (stereo not given), the cytotoxicity is -30% (inactive).

For the molecule `CCn1c(SCC(=O)Nc2cccc(C)c2)nc2c(c1=O)SC(C)C2` (stereo not given), the cytotoxicity is 3.7% (inactive).

For `Cc1cc(C)nc(SCc2nnc(SCc3ccccc3Cl)o2)n1`, the cytotoxicity was -4.7% (inactive).

Consider `Cc1cccc(C)c1-n1nnnc1S(=O)(=O)Cc1ccccc1Cl`, for which the cytotoxicity was 1% (inactive). As to `CS(=O)(=O)c1ccc2nc(NC(=O)Cc3ccccc3)sc2c1`, the cytotoxicity is 0.9% (inactive). In the case of `CCc1c(C)nc2ncnn2c1NCCc1ccc(OC)cc1`, the cytotoxicity was 64.9% (active). `O=C1CC(N2CCN(c3ccccc3)CC2)C(=O)N1c1ccc2c(c1)OCCO2` (stereo not given): the cytotoxicity was -4.9% (inactive).

Regarding `O=C(NCCCN1CCOCC1)c1cc2ccccc2oc1=O`, the cytotoxicity is 3.1% (inactive).

Take `O=S(=O)(c1cccc2nsnc12)N1CCN(c2ncccn2)CC1`: the cytotoxicity was -8.5% (inactive). `CCCCCC(=O)O[C@]1(C(C)=O)CC[C@H]2[C@@H]3CCC4=CC(=O)CC[C@]4(C)[C@H]3CC[C@@]21C`: the cytotoxicity was 116% (active).

With `O=C(CCNS(=O)(=O)c1cccs1)Nc1ccccc1F`, the cytotoxicity is -34.3% (inactive). With `CCOc1ccc(C(=O)N2CCc3cc(OC)c(OC)cc3C2)cc1OCC`, the cytotoxicity was 18.6% (inactive).

Turning to `c1cncc(-c2nn3cnnc3s2)c1`, the cytotoxicity is 3.2% (inactive). With `Cc1cc(-c2ccccc2C(=O)O)on1`, the cytotoxicity was -13.2% (inactive). As to `Cc1cc(C(=O)OCC(=O)N2CCN(c3ccccc3)CC2)c2ccccc2n1`, the cytotoxicity was -8.3% (inactive). For `O=c1[nH]c(CN2CCc3ccccc3C2)nc2ccccc12`, the cytotoxicity is 3.3% (inactive).

On to `O=C(O)C1CCCCC1C(=O)OCCCCOC(=O)C1CCCCC1C(=O)O` (stereo not given), for which the cytotoxicity was 3.9% (inactive).

As for `CCc1n[nH]c2c1/C(=N\O)CC(c1ccccc1)C2` (stereo not given), the cytotoxicity was -1.4% (inactive). The same measure for `CCN(C(=O)c1coc(=O)c(Br)c1)c1ccc2c(c1)OCO2`: 74.4% (active); for `O=C(COc1cnc2ccccc2n1)NCCC1=CCCCC1`: -1.1% (inactive); for `COc1ccc2nc(Nc3nc(C)c(CCC(C)C)c(=O)[nH]3)nc(C)c2c1`: 6.2% (inactive). In the case of `CN1CCN(c2nc(-c3cccnc3)nc3ccccc23)CC1`, the cytotoxicity was -0.2% (inactive). As to `COc1cccc(OCc2nc3ccccc3[nH]2)c1`, the cytotoxicity was -1.9% (inactive). To `CC(C)N1CC=C2C(C#N)=C(N)C(C#N)(C#N)C(c3ccccc3)C2C1` (stereo not given) belongs 12.8% (inactive); to `CC(=O)C1=C(C)NC(SCC(=O)c2ccc(F)cc2)=C(C#N)C1c1ccco1` (stereo not given), 79.8% (active). The same measure for `O=S(=O)(c1ccccc1)c1nc(-c2ccccc2)oc1NCc1cccnc1`: -3.2% (inactive). Take `CCC1(COC(NC(=O)c2cccnc2)(C(F)(F)F)C(F)(F)F)COC1`: the cytotoxicity was -0.9% (inactive). To `CCN(CC)c1ccc(/C=N/n2nnnc2N)c(O)c1` belongs -2.7% (inactive); to `CCCCOc1ccc(C(=O)NC)cc1`, -5.6% (inactive). For the molecule `COC(=O)c1ccc(-c2nc3ccccc3o2)cc1`, the cytotoxicity is -9.2% (inactive). Regarding `CCN(CC)S(=O)(=O)c1ccc2c(c1)nc(SCC(=O)NC1CC1)n2-c1ccccc1OC`, the cytotoxicity was 3.8% (inactive).
